Only some compounds are listed: those with a hit (about 7.3% of all), similar ones and a draw of the others.
SMN2 splice enh = enhancers of SMN2 splice variant expression. HEK293 SMN2-luciferase splicing reporter, luminescence, 30-36 h. Potency, µM (doses to about 46.1 µM), hits mostly activators. 2.8% of 210,000 active; further: nearly all actives have a fitted effect of over 55% in size
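HEK293 cells carry an SMN2 minigene-luciferase reporter in which exon 7 inclusion puts luciferase in frame. Cells were seeded at 2000 cells/well, attached for 10-12 hours, then exposed to compounds for 30-36 hours at 37C before ONE-Glo luminescence.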
NPC1 promoter act = NPC1 promoter activation; Potency, µM (titrated, usually from 9.22 µM), most hits filed as activators; AID 485313; 2.4% of 320,000 active; Huh7 NPC1 promoter luciferase reporter, 24 h; further: nearly all actives have a fitted effect of over 60% in size
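Readout is luciferase luminescence, reflecting NPC1 promoter activation in stably transfected Huh7 cells after 24 h compound exposure at 37 °C in reduced-serum medium with 10% FBS.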
FLuc modulator = counter-screen for miR-21 project: firefly luciferase inhibitors or activators | Potency, µM (doses to about 57.5 µM), usual class: inhibitors | AID 588342 | purified FLuc, Km substrates, luminescence inhibition | 6.9% of 360,000 active; further: nearly all actives have a fitted effect of over 55% in size
Target sequence (P08659 whole entry, looked up): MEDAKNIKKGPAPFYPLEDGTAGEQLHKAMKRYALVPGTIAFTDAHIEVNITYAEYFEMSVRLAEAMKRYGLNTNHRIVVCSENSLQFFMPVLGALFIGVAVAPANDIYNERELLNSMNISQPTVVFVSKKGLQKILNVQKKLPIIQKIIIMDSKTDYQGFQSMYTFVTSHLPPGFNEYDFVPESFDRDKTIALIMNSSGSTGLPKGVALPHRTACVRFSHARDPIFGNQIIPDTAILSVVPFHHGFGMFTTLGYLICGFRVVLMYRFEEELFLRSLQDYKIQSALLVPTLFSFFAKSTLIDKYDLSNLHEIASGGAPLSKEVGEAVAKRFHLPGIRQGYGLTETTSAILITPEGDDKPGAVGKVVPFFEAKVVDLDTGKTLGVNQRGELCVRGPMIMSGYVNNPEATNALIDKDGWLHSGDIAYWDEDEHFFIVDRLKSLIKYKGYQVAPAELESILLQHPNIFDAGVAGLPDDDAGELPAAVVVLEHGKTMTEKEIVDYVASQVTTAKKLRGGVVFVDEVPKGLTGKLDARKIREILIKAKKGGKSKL
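Purified P. pyralis luciferase, 10 nM final, with Km-level 10 uM D-luciferin and 10 uM ATP in 50 mM Tris acetate pH 7.5, 10 mM Mg acetate, 0.01% Tween-20, 0.05% BSA; 6-point qHTS titration about 60 µM downward; luminescence read.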
uPA surface inh = inhibitors of cell surface uPA generation | cell surface uPA generation assay, qHTS | Potency, µM (highest dose often 38.3 µM), actives largely listed as inhibitors | 0.31% of 330,000 active | AID 540303; active means well fitted inhibition curve with a large enough effect; inconclusive means small, poorly fitted or top-dose-only effect; inactive means no such curve, though single readings can be large or run the other way; tested in mouse RAW 264.7 cells; further: nearly all actives have a fitted effect of over 55% in size
ELG1 genotoxic = genotoxicity induction in ELG1-luciferase HEK293T cells. HEK293T ELG1-luciferase reporter, luminescence, 16 h. Potency, µM (series often up to 46 µM), most hits filed as activators. 1.3% of 330,000 active. AID 504466; further: nearly all actives have a fitted effect of over 60% in size
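HEK293T cells expressing luciferase-tagged ELG1 were exposed to compound or DMSO vehicle for 16 hr at 37 °C and 5% CO2. Luciferase activity was then measured with ONE-Glo after 30 min at room temperature.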
Rab9 prom act = activators of Rab9 promoter; 2.8% of 320,000 active; Huh7 Rab9 promoter-luciferase reporter, luminescence, 24 h; Potency, µM (top dose mostly 9.22 µM), most hits filed as activators; further: nearly all actives have a fitted effect of over 60% in size
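Luminescence from Amplite-detected luciferase (10 minutes, ambient) reports Rab9 promoter activation. Before that, stable Rab9-luciferase Huh7 cells (1500/well, reduced-serum OP-MEM I plus 10% FBS) were exposed to compound for 24 hours at 37C.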
Large screens that a line does not name were inactive. Unless noted, the call rests on the fitted dose curve; in most records, active means well fitted curve in the direction sought with a large enough effect; inconclusive means small, poorly fitted or top-dose-only effect, or another doubt; inactive means no such curve, though single readings can be large; an effect the other way counts as inactive or inconclusive.

COc1cccc(C=Nc2ccccc2C#N)c1O	SMN2 splice enh inconclusive, FLuc modulator 2.7µM
CCc1ccc2oc(-c3ccc(NC(C)=O)cc3)nc2c1	NPC1 promoter act inconclusive, FLuc modulator 1.9µM, ELG1 genotoxic 3.3µM, Rab9 prom act 0.63µM (no result: SMN2 splice enh)
N#CCSc1ccc2nc(-c3ccccc3)cn2n1	NPC1 promoter act 2.8µM, FLuc modulator 7.6µM, uPA surface inh inconclusive, ELG1 genotoxic inconclusive, Rab9 prom act 2µM (no result: SMN2 splice enh)
COC(=O)c1ccc(CNC(=O)c2ccc(NS(=O)(=O)c3ccc4[nH]c(=O)[nH]c4c3)cc2)cc1	none (no result: SMN2 splice enh)
C=CCOc1ccc(CNc2nccs2)cc1	SMN2 splice enh inconclusive, FLuc modulator 13µM
Cc1ccnc(Nc2nc(-c3ccc(O)cc3)cs2)c1	NPC1 promoter act 2.5µM, FLuc modulator 8.5µM, ELG1 genotoxic inconclusive, Rab9 prom act 3.2µM (no result: SMN2 splice enh)
O=C(NN=C1c2ccccc2-c2ccccc21)c1ccccn1	FLuc modulator 5.4µM
COc1ccc(N(CC(=O)Nc2ccc(S(=O)(=O)N3CCOCC3)cc2)S(=O)(=O)c2ccc(F)cc2)cc1	none (no result: SMN2 splice enh)
Cn1c(CCCOc2ccc(Cl)cc2Cl)nnc1SCC(=O)Nc1ccc(F)c(Cl)c1	none
COc1cc(C(=O)Nc2ccc(C)c(S(=O)(=O)N(C)C)c2)ccc1OCC(=O)N1CCOCC1	FLuc modulator 3µM (no result: SMN2 splice enh)
S=C(Nc1ccc(Br)cc1)NC1CCCCC1	SMN2 splice enh 13µM, FLuc modulator 11µM
Nc1nnc(CC(=O)N/N=C/c2cccc([N+](=O)[O-])c2)s1	none
O=C(Nc1cccc(O)c1)c1cc(-c2cccs2)on1	FLuc modulator 0.849µM, ELG1 genotoxic 11.6µM (no result: SMN2 splice enh)
CCOc1cccc2cc(C(=O)NC(C)c3ccccc3)c(=N)oc12 (configuration not stated)	none (no result: SMN2 splice enh)
COc1ccc(N2CCN(S(=O)(=O)CCNC(=O)c3c(F)cccc3Cl)CC2)cc1	none (no result: SMN2 splice enh, NPC1 promoter act, uPA surface inh, ELG1 genotoxic, Rab9 prom act)
CCOc1c(CNCCCSc2nc(C)cc(C)n2)cccc1OC	none (no result: SMN2 splice enh)
Oc1ccccc1/C=C/c1noc(-c2ccccc2O)n1	SMN2 splice enh inconclusive, NPC1 promoter act inconclusive, FLuc modulator 1.9µM, ELG1 genotoxic 5.8µM
CCOc1cc(/C=C/c2ccc3cccc([N+](=O)[O-])c3n2)ccc1O	FLuc modulator inconclusive
Cc1cc(C)n(-c2ccc(C(=O)Nc3ccc4c(c3)OCCO4)cc2)n1	NPC1 promoter act inconclusive, FLuc modulator 8.49µM, ELG1 genotoxic inconclusive, Rab9 prom act inconclusive
Cc1cc(N2CCN(c3cccc(C(F)(F)F)c3)CC2)n2nc(-c3ccccc3C)nc2n1	none (no result: NPC1 promoter act, uPA surface inh, ELG1 genotoxic, Rab9 prom act)
COc1ccc(OC)c(CNC(=O)NCc2noc3ccc(C)cc23)c1	none (no result: SMN2 splice enh, NPC1 promoter act, uPA surface inh, ELG1 genotoxic, Rab9 prom act)
CC(=O)c1cccc(NC(=S)NC(=O)c2ccccc2C)c1	FLuc modulator inconclusive (no result: SMN2 splice enh)
COc1ccc(C(=O)/C=C(\C)Nc2ccc(NC(C)=O)cc2)cc1	NPC1 promoter act inconclusive, FLuc modulator inconclusive, Rab9 prom act 2.8µM
CC1CCN(c2ccc(-c3ccc(NC(=O)C(F)(F)F)cc3)nn2)CC1	NPC1 promoter act 0.126µM, FLuc modulator inconclusive, ELG1 genotoxic 0.731µM, Rab9 prom act 0.501µM (no result: SMN2 splice enh)
CCOC(=O)c1ccccc1NC(=O)CSc1nc2ncccc2o1	none (no result: SMN2 splice enh, NPC1 promoter act, uPA surface inh, ELG1 genotoxic, Rab9 prom act)
COc1cc(C)c(NC(=O)Cc2ccsc2)cc1OC	none (no result: SMN2 splice enh)
Cc1ccc(-c2cnn(-c3ccccc3)c2N)cc1	NPC1 promoter act 0.447µM, FLuc modulator 1.35µM, uPA surface inh inconclusive, ELG1 genotoxic inconclusive, Rab9 prom act 1.12µM (no result: SMN2 splice enh)
Cc1cc(C(=O)N/N=C/C(Cl)=C/c2ccccc2)c(C)o1	FLuc modulator 9.5µM (no result: SMN2 splice enh)
CCCC[C@]12Cc3cc(C#N)ccc3C(O1)c1c(cc(-c3ccccc3)oc1=O)O2	none (no result: SMN2 splice enh, uPA surface inh, ELG1 genotoxic)
COc1ccc(Nc2nc3ccccc3s2)cc1	SMN2 splice enh 10µM, NPC1 promoter act 2.5µM, FLuc modulator 5.4µM, ELG1 genotoxic inconclusive, Rab9 prom act 1.4µM
Cn1c(CCCOc2ccc(Cl)cc2Cl)nnc1SCC(=O)Nc1cccc(F)c1	FLuc modulator 4.8µM
